According to publication PMC7862700, “An all-to-all approach to the identification of sequence-specific readers for epigenetic DNA modifications on cytosine”:

What was measured:
Experiment in all cases: DAPPL (digital affinity profiling via proximity ligation, sequencing); 10 mM Tris-HCl pH 7.5, 50 mM NaCl, 1 mM DTT, 4% glycerol, room temperature, 30 min; GST-TFs on glutathione beads, 16-mer random dsDNA library, 0.1% formaldehyde crosslink after washing; high values mean tight binding
[1] = molecular target: T1, FEV (Homo sapiens, UniProt Q99581 1-238); conditions: protein: recombinant; tags: N-terminal GST; dsDNA, one strand shown
T1 sequence: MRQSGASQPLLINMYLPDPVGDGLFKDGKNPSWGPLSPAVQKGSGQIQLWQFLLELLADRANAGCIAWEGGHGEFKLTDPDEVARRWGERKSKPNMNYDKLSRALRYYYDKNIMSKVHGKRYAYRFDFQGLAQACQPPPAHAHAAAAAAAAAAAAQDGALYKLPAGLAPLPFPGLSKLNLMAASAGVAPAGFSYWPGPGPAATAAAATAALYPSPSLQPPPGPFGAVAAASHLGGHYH
How it was run: (§1)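 The binding signal reported is, for every hexamer, its read frequency for a factor over its read frequency for the tag-only sample. Reads came from pools of yeast-expressed, GST-fused human transcription factors on glutathione beads, barcoded with DNA and mixed with that sample, which were incubated with 200 nmole of a random double-stranded 16-mer DNA library in Tris/NaCl/DTT/glycerol buffer at room temperature for 30 min. After washing, the pools were crosslinked with 0.1% formaldehyde, proximity-ligated with BsaI/T4 ligase for 1 h at 37 °C, PCR-amplified and sequenced on an Illumina NextSeq500.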

[2] = molecular target: ETV5 (Homo sapiens, UniProt P41161 1-510); conditions: protein: recombinant; tags: N-terminal GST; dsDNA, one strand shown
Sequence of ETV5 (P41161 whole entry): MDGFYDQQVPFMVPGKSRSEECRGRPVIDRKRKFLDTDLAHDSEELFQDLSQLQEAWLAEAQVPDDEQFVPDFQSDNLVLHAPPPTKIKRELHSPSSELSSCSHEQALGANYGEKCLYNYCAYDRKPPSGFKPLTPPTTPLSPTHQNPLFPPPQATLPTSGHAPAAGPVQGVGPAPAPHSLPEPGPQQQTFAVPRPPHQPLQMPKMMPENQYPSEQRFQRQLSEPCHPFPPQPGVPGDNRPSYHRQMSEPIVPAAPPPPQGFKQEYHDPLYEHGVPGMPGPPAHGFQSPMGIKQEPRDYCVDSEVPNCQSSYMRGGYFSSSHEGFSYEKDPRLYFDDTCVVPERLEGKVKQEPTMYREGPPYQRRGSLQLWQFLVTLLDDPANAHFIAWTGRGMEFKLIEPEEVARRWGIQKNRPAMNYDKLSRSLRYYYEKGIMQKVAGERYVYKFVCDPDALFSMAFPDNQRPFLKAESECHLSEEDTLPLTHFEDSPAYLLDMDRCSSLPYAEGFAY
How it was run: as §1

[3] = molecular target: HSF1 (Homo sapiens, UniProt Q00613 1-529); conditions: protein: recombinant; tags: N-terminal GST; chain copies: 3; dsDNA, one strand shown
Sequence of HSF1 (Q00613 whole entry): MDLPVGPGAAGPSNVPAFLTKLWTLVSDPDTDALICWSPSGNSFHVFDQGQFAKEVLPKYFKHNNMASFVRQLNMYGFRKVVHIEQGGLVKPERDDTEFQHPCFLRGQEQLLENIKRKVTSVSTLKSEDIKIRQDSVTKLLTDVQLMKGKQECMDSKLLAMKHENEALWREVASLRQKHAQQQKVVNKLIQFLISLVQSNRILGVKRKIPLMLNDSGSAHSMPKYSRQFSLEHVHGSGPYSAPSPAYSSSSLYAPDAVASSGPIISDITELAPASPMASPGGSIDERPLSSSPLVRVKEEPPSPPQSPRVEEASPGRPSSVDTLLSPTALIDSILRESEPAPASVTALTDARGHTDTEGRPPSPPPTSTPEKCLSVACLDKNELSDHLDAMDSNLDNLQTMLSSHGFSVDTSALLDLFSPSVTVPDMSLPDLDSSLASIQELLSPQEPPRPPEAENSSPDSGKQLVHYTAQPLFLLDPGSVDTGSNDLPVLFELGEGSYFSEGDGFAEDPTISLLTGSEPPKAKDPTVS
How it was run: as §1

[4] = molecular target: T2, SPIC (Homo sapiens, UniProt Q8N5J4 1-248); conditions: protein: recombinant; tags: N-terminal GST; dsDNA, one strand shown
T2 sequence: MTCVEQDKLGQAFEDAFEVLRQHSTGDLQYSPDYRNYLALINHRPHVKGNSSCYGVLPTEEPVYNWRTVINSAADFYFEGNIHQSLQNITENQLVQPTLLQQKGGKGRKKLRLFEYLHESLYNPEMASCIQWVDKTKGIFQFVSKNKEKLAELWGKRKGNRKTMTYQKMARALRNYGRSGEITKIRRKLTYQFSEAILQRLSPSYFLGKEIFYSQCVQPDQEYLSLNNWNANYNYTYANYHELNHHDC
How it was run: as §1

[5] = molecular target: ELF4 (Homo sapiens, UniProt Q99607 1-663); conditions: protein: recombinant; tags: N-terminal GST; dsDNA, one strand shown
Sequence of ELF4 (Q99607 whole entry): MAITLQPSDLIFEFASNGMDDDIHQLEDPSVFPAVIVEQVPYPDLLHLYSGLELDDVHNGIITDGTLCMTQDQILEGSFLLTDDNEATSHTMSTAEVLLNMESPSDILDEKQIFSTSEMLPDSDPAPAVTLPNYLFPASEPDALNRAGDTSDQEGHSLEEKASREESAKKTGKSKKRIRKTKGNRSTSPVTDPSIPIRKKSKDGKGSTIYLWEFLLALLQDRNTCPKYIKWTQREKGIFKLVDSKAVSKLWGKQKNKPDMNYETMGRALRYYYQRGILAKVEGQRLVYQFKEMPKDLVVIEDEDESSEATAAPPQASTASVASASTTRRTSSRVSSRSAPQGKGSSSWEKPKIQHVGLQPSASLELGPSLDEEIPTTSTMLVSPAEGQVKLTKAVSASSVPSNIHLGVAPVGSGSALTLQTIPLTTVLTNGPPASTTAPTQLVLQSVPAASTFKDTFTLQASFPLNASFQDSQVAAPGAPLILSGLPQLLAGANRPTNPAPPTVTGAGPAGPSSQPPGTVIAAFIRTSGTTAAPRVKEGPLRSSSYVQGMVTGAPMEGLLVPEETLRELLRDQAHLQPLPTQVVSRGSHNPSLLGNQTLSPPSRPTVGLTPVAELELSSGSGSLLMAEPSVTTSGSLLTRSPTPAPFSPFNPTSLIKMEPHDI
How it was run: as §1

[6] = molecular target: T3, ELK4 (Homo sapiens, UniProt P28324-2 1-405); conditions: protein: recombinant; tags: N-terminal GST; dsDNA, one strand shown
T3 sequence: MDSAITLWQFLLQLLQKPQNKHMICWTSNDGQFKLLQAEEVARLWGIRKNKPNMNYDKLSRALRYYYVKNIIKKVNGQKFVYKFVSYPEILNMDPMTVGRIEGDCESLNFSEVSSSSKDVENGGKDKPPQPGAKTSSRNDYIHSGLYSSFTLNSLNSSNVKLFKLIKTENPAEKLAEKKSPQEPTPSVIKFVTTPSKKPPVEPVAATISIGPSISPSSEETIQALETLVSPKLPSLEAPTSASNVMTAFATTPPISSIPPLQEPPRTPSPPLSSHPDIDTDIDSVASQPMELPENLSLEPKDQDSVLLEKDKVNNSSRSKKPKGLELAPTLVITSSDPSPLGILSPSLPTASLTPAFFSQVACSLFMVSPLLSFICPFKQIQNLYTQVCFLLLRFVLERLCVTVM
How it was run: as §1

[7] = molecular target: T4, ETV2 (Homo sapiens, UniProt O00321 1-342); conditions: protein: recombinant; tags: N-terminal GST; dsDNA, one strand shown
T4 sequence: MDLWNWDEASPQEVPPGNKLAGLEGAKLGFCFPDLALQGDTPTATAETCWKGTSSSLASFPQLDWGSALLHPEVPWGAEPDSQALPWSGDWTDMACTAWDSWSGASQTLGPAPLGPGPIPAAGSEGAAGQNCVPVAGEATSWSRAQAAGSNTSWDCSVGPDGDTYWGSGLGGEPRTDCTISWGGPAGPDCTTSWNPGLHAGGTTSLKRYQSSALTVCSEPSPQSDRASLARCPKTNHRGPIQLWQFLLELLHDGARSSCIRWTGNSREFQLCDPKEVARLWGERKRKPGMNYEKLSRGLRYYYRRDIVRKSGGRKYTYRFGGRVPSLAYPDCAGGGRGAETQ
How it was run: as §1

[8] = molecular target: T5, ELF3 (Homo sapiens, UniProt P78545 1-371); conditions: protein: recombinant; tags: N-terminal GST; dsDNA, one strand shown
T5 sequence: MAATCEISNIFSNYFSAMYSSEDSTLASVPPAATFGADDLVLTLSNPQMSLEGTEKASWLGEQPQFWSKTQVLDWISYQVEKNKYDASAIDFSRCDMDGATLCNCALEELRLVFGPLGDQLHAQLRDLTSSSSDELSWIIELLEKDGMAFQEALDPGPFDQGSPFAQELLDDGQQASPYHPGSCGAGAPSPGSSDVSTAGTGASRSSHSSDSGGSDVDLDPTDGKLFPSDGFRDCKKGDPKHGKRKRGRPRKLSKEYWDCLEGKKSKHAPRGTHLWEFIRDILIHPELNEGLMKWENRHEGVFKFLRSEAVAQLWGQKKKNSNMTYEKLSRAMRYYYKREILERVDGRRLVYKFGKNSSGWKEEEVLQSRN
How it was run: as §1

[9] = molecular target: CRX (Homo sapiens, UniProt O43186 1-299); conditions: protein: recombinant; tags: N-terminal GST; dsDNA, one strand shown
Sequence of CRX (O43186 whole entry): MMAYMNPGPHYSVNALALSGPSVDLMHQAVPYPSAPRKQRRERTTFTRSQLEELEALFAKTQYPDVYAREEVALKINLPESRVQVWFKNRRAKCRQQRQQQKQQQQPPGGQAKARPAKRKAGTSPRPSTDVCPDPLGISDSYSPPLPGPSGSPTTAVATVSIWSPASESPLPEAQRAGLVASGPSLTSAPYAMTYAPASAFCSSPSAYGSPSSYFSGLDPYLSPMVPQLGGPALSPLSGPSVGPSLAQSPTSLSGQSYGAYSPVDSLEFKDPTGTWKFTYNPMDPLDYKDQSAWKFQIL
How it was run: as §1

[10] = molecular target: ETV1 (Homo sapiens, UniProt P50549 1-477); conditions: protein: recombinant; tags: N-terminal GST; dsDNA, one strand shown
Sequence of ETV1 (P50549 whole entry): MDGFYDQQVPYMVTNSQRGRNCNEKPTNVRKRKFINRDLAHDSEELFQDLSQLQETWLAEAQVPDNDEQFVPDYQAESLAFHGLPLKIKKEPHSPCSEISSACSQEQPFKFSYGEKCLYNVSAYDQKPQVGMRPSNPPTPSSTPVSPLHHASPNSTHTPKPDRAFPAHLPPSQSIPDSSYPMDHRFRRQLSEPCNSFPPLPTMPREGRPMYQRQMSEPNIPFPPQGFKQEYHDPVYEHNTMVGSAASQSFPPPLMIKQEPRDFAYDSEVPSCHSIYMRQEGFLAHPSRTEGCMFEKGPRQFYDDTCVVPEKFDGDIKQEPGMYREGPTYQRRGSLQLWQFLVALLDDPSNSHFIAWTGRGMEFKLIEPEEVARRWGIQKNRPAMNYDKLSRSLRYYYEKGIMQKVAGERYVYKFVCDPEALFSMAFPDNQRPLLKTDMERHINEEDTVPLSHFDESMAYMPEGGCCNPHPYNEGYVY
How it was run: as §1

[11] = molecular target: T6, ERF (Homo sapiens, UniProt P50548 1-548); conditions: protein: recombinant; tags: N-terminal GST; dsDNA, one strand shown
T6 sequence: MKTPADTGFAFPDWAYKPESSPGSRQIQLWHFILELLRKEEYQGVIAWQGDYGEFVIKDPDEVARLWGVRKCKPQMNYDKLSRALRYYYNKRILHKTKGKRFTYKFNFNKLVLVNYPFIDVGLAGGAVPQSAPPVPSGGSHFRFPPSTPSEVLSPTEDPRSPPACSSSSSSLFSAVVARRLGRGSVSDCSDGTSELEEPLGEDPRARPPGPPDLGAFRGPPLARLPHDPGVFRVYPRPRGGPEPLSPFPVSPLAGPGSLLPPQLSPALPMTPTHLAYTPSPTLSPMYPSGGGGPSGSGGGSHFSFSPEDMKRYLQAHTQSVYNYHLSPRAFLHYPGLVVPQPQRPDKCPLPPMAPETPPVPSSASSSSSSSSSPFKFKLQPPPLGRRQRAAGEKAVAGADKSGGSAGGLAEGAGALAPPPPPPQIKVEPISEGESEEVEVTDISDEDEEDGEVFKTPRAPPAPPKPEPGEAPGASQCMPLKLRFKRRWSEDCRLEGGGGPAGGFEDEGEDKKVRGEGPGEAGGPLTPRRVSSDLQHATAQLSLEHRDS
How it was run: as §1

[12] = molecular target: T7, ETV3L (Homo sapiens, UniProt Q6ZN32 1-361); conditions: protein: recombinant; tags: N-terminal GST; dsDNA, one strand shown
T7 sequence: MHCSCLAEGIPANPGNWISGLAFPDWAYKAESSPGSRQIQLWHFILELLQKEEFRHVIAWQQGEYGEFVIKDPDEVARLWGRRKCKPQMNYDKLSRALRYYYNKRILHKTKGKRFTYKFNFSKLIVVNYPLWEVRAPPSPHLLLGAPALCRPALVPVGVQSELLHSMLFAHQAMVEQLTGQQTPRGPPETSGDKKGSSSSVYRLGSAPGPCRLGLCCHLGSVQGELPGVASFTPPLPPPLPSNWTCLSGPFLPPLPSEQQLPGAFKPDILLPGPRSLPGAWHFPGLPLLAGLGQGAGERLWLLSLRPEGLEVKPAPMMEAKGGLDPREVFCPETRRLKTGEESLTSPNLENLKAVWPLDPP
How it was run: as §1

[13] = molecular target: T8, ETS2 (Homo sapiens, UniProt P15036 1-469); conditions: protein: recombinant; tags: N-terminal GST; dsDNA, one strand shown
T8 sequence: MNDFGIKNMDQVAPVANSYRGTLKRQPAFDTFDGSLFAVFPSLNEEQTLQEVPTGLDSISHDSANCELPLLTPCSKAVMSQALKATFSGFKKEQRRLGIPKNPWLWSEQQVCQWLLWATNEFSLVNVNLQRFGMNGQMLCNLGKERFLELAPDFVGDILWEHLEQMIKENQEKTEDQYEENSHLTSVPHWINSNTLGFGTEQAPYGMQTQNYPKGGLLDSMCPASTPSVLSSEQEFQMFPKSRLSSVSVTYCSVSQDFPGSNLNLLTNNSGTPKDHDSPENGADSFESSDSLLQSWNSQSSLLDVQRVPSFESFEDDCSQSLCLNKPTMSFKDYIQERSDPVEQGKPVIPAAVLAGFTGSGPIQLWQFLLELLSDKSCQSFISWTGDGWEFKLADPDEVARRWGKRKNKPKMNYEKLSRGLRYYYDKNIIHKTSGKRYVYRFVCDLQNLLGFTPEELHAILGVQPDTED
How it was run: as §1

[14] = molecular target: T9, SPDEF (Homo sapiens, UniProt O95238 1-335); conditions: protein: recombinant; tags: N-terminal GST; dsDNA, one strand shown
T9 sequence: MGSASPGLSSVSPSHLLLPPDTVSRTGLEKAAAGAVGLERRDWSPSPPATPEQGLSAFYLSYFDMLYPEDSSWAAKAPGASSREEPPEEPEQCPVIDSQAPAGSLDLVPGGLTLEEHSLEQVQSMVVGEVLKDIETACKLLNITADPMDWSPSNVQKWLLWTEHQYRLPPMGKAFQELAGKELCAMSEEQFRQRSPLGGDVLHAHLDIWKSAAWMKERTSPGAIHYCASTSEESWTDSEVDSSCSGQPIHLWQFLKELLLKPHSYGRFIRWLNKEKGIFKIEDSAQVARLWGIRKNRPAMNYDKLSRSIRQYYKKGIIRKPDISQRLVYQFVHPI
How it was run: as §1

[15] = molecular target: T10, ETV7 (Homo sapiens, UniProt Q9Y603 1-341); conditions: protein: recombinant; tags: N-terminal GST; dsDNA, one strand shown
T10 sequence: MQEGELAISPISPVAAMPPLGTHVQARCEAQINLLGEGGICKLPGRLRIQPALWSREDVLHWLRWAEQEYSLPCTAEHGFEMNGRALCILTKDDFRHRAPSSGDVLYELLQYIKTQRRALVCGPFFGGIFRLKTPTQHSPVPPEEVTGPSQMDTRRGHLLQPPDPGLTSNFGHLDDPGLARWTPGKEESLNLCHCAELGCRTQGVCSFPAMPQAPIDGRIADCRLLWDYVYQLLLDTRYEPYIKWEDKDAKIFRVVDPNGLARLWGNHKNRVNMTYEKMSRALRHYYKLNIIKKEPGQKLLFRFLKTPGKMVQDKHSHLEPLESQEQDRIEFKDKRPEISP
How it was run: as §1

[16] = molecular target: T11, ELF5 (Homo sapiens, UniProt Q9UKW6-2 1-255); conditions: protein: recombinant; tags: N-terminal GST; dsDNA, one strand shown
T11 sequence: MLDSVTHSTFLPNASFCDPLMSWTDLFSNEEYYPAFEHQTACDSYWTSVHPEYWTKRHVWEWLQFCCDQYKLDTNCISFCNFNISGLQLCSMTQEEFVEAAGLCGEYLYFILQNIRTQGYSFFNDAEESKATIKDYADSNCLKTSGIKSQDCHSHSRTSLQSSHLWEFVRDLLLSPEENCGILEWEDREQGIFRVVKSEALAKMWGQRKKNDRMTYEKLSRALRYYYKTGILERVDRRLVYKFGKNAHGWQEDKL
How it was run: as §1

[17] = molecular target: T12, ETV3 (Homo sapiens, UniProt P41162-2 1-143); conditions: protein: recombinant; tags: N-terminal GST; dsDNA, one strand shown
T12 sequence: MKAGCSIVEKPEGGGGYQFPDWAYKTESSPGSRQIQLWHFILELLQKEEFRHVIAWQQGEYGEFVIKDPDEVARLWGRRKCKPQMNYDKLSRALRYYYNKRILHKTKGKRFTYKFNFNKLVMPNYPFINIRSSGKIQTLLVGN
How it was run: as §1

[18] = molecular target: ETV6 (Homo sapiens, UniProt P41212 1-452); conditions: protein: recombinant; tags: N-terminal GST; dsDNA, one strand shown
Sequence of ETV6 (P41212 whole entry): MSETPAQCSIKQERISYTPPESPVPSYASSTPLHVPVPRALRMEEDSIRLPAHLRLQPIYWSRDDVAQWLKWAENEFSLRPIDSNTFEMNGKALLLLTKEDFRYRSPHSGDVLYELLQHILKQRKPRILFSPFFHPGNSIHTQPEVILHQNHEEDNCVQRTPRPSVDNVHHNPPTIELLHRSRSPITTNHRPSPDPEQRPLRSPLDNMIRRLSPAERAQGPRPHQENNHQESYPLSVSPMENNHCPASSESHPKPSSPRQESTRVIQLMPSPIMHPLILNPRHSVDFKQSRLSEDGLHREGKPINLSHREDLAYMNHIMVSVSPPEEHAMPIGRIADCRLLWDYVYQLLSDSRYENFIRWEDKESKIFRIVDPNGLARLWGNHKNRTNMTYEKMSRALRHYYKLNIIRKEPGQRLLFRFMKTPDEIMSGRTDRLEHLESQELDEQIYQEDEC
How it was run: as §1

How did the binding signal [1] turn out when CGATTA was run?
The binding signal was 1.09 fold enrichment (6-mer frequency, TF over GST control).

And the binding signal [2]?
The binding signal was 1.08 fold enrichment (6-mer frequency, TF over GST control).

What about the binding signal [3] of the same sequence?
Its binding signal is 2.19 fold enrichment (6-mer frequency, TF over GST control).

What about the binding signal [4] of the same sequence?
Its binding signal is 1.12 fold enrichment (6-mer frequency, TF over GST control).

And the binding signal [5]?
The binding signal was 1.14 fold enrichment (6-mer frequency, TF over GST control).

And the binding signal [6]?
Its binding signal is 1.18 fold enrichment (6-mer frequency, TF over GST control).

And the binding signal [7]?
Its binding signal is 1.13 fold enrichment (6-mer frequency, TF over GST control).

What about the binding signal [8] of the same sequence?
The binding signal was 1 fold enrichment (6-mer frequency, TF over GST control).

And the binding signal [9]?
The binding signal was 3.25 fold enrichment (6-mer frequency, TF over GST control).

And the binding signal [10]?
The binding signal was 1.13 fold enrichment (6-mer frequency, TF over GST control).

And the binding signal [11]?
Its binding signal is 1.07 fold enrichment (6-mer frequency, TF over GST control).

And the binding signal [12]?
The binding signal was 1.23 fold enrichment (6-mer frequency, TF over GST control).

What about the binding signal [13] of the same sequence?
Its binding signal is 1.08 fold enrichment (6-mer frequency, TF over GST control).

What about the binding signal [14] of the same sequence?
Its binding signal is 1.09 fold enrichment (6-mer frequency, TF over GST control).

What about the binding signal [15] of the same sequence?
Its binding signal is 1.18 fold enrichment (6-mer frequency, TF over GST control).

And the binding signal [16]?
The binding signal was 1.11 fold enrichment (6-mer frequency, TF over GST control).

And the binding signal [17]?
Its binding signal is 1.18 fold enrichment (6-mer frequency, TF over GST control).

And the binding signal [18]?
Its binding signal is 1.13 fold enrichment (6-mer frequency, TF over GST control).
